Compounds without any hit were thinned out: in the full panel of roughly 79,000, 15% have a hit. The source made the active and inactive calls. Rule as the data show it: active = growth inhibition above about 70%; inactive = the rest.
How the values were obtained:
[1] = NCI Yeast Anticancer Drug Screen. Data for the rad50 strain (AID 155);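 also: 0% = growth of vehicle-only cultures of the same strain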; conditions: S. cerevisiae rad50 strain growth inhibition; at 50.0 µM; stronger effect = higher value
In short: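 Relative growth inhibition (compound vs vehicle) was measured in yeast with a defined repair-gene alteration.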

[2] = NCI Yeast Anticancer Drug Screen. Data for the mec2-1 strain (AID 157); conditions: S. cerevisiae mec2-1 strain, at 50.0 µM, stronger effect = higher value
In short: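 Growth inhibition is read against vehicle-treated controls after compound exposure of the mec2-1 yeast strain, which is defective in DNA damage repair or cell cycle control.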

[3] = NCI Yeast Anticancer Drug Screen. Data for the sgs1 mgt1 strain (AID 161);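 also: 0% = growth of cultures given vehicle only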; conditions: S. cerevisiae sgs1 mgt1 strain, at 50.0 µM, stronger effect = higher value
In short: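 Yeast cells carrying a defined DNA-repair defect were exposed to test compounds. Growth inhibition was measured relative to vehicle-treated controls.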

[4] = NCI Yeast Anticancer Drug Screen. Data for the cln2 rad14 strain (AID 165);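 also: 0% = growth equal to vehicle treated cultures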; conditions: S. cerevisiae cln2 rad14 strain, at 50.0 µM, stronger effect = higher value
In short: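 Growth inhibition, relative to vehicle-treated controls, is the read-out. The test organism is a yeast strain with defined genetic alterations, cln2 rad14.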

[5] = NCI Yeast Anticancer Drug Screen. Data for the bub3 strain (AID 167); conditions: S. cerevisiae bub3 mutant strain, at 50.0 µM, stronger effect = higher value
In short: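 Screening used yeast with an engineered genetic alteration affecting cell cycle control. Compound-exposed cultures were compared with vehicle cultures, and reduced growth was taken as inhibition.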

[6] = NCI Yeast Anticancer Drug Screen. Data for the mlh1 rad18 strain (AID 175); conditions: S. cerevisiae mlh1 rad18 strain growth inhibition; at 50.0 µM; stronger effect = higher value
In short: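 Cells of a genetically altered yeast strain, deficient in DNA damage repair, were treated with compound. Their growth was then compared with that of vehicle-treated cultures to give inhibition.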

Measured: growth inhibition

CCCCCCC1C=CC(CCCCCCCC(=O)O)C(/C=C/CCCCCCCC(=O)O)C1CCCCCC (stereo not drawn)
inactive: [1] -10.7% | [2] -10.8% | [3] -10.3% | [4] 21% | [5] -25% | [6] 6.85%

O=Cc1[nH]c(=S)[nH]c(=O)c1Cc1cccc(Cl)c1
active: [3] 83.2% | [5] 77.5% | [6] 83.2%
inactive: [1] 63.9% | [2] 35.2% | [4] 56.2%

Nc1nc(N)c2nc(-c3ccc([N+](=O)[O-])cc3)c(Cl)nc2n1
inactive: [1] -8.2% | [2] -16.3% | [3] -11.9% | [4] -44.9% | [5] -27% | [6] -28.7%

COc1ccc(OC)c2c(Cl)cc(NCCCN3CCN(CCCNc4cc(Cl)c5c(OC)ccc(OC)c5n4)CC3)nc12
inactive: [1] 13.5% | [2] 16.4% | [3] 21.8% | [4] -24.1% | [5] 4.65% | [6] 25.1%

S=c1nc[nH]c2c1ncn2Cc1ccccc1
inactive: [1] 5.55% | [2] 4.25% | [3] -14.3% | [4] 1.3% | [5] 4.9% | [6] 2.35%

O=C1C=C(Nc2ccc(Cl)cc2Cl)c2ccccc2C1=O
inactive: [1] 30.2% | [2] 17.7% | [3] 17.2% | [4] 29% | [5] 27.9% | [6] 37.5%

Cn1c(-c2ccc3c(c2)OCO3)cc(=O)c2ccccc21
inactive: [1] -11.2% | [2] -17.6% | [3] -4.9% | [4] -4.55% | [5] 4.85% | [6] 0.6%

COc1cc2cc(-c3ccc(Cl)c(Cl)c3)[n+](C)cc2cc1OC
inactive: [1] 36% | [2] 20.1% | [3] 35.3% | [4] 21.6% | [5] -3.55% | [6] 13.7%

CN(C)CCNC(=O)c1cccc(C(C)(C)C)c1[N+](=O)[O-]
inactive: [1] -11.2% | [2] -30.1% | [3] -18.9% | [4] 0.35% | [5] -19.1% | [6] -20%

CC(C)=NNC=N/C(C#N)=C(\N)C#N
inactive: [1] -14.3% | [2] -0.55% | [3] -17.5% | [4] 18% | [5] -9.6% | [6] -24.7%

CC(=O)C1OC1c1ccccn1 (stereo not drawn)
inactive: [1] -5.15% | [2] 3.7% | [3] -9.5% | [4] 55.8% | [5] 3.4% | [6] 3.35%

CC(=O)c1cccc(N2COC(C)(C)c3nc4ccccc4n3C2)c1
inactive: [1] 5.9% | [2] -9.85% | [3] -20.1% | [4] 12.8% | [5] -19.9% | [6] -0.05%

O=S(=O)(OI(O)CC(F)(F)F)C(F)(F)F
inactive: [1] 30.5% | [2] 48.1% | [3] -0.65% | [4] 5.9% | [5] 14.5% | [6] 39.5%

CCc1c2ccccc2cc2ccccc12
inactive: [1] -1% | [2] 1.85% | [3] -16.6% | [4] 9.75% | [5] 1.8% | [6] -5.95%

C[n+]1c2ccccc2c(Oc2c3ccccc3[n+](C)c3ccccc23)c2ccccc21
inactive: [1] 3.8% | [2] 11.2% | [3] 31.4% | [4] -15.3% | [5] -4.4% | [6] 0.1%

O=C(/C=C/c1ccc(Cl)cc1)c1ccccc1O
inactive: [1] -9.15% | [2] 9.8% | [3] -6.05% | [4] -10.8% | [5] -1.25% | [6] 11.1%

O=C1NC(Cc2ccc(O)cc2)C(=O)N2CCCC12 (stereo not drawn)
inactive: [1] 1.25% | [2] -3% | [3] -34.6% | [4] 0.4% | [5] -18.2% | [6] -14.2%

C=CCOc1ccc(C2C(C(=O)OC)C(=O)CC(O)(c3ccccc3)C2C(=O)OC)cc1OC (stereo not drawn)
inactive: [1] -63.2% | [2] -24.6% | [3] -14.9% | [4] -13.2% | [5] -0.9% | [6] -19.7%

CS(=O)(=O)Oc1ccccc1OS(C)(=O)=O
inactive: [1] 7.95% | [2] 8.85% | [3] -14.3% | [4] -27.1% | [5] 2.6% | [6] -9.65%

Nc1cc(C(=O)O)c2ccccc2c1
inactive: [1] 4.5% | [2] -6.95% | [3] -5.7% | [4] -16.8% | [5] 3.45% | [6] 5.15%

COc1ccc(-c2coc3cc(O)cc(O)c3c2=O)cc1
inactive: [1] 36.6% | [2] 22.6% | [3] 59.4% | [4] 31.7% | [5] 58.4% | [6] 62.9%

CCOC(=O)C(=CNc1ccc(F)c(F)c1)C(=O)OCC
inactive: [1] -0.4% | [2] 1.55% | [3] -8.35% | [4] -2.2% | [5] 26.1% | [6] -36%

CCOc1ccccc1NC(=O)C1=C(C)NC(C)=C(C(=O)Nc2ccccc2OCC)C1c1ccc([N+](=O)[O-])cc1
inactive: [1] -20.3% | [2] 27.2% | [3] -3% | [4] -4.9% | [5] 30.8% | [6] -7.2%

CC1=C(CCC(C)N)C(C)(C)CCC1 (stereo not drawn)
inactive: [1] 29% | [2] 14.7% | [3] 28% | [4] 7.75% | [5] 11.4% | [6] 12.8%

COC(=O)c1ccc(NCC2=CC(=O)c3ccccc3C2=O)cc1
inactive: [1] 46.9% | [2] 38% | [3] 59% | [4] 48.4% | [5] 54%
active: [6] 88%

O=C1OCC/C1=C1/NC2CCCCC2NC1=O (stereo not drawn)
inactive: [1] -6.55% | [2] -16.1% | [3] 1.15% | [4] -24.6% | [5] -6.25% | [6] -14.1%

CC(C)C(N)C(=O)NO (stereo not drawn)
inactive: [1] -17.1% | [2] 17.9% | [3] -13.4% | [4] 5.05% | [5] -1.7% | [6] -7.3%

N#CC(C#N)=CNC(N)=S
inactive: [1] -4.7% | [2] -8.75% | [3] -20.7% | [4] 13.7% | [5] -14.8% | [6] 10.1%

c1ccc2c(c1)Cc1ccccc1-2
inactive: [1] 1.5% | [2] -17.2% | [3] -10.6% | [4] -19.5% | [5] -20.9% | [6] -19.1%

COc1ccc(CCNC(=O)Cc2cc(OCc3ccccc3)c(OC)cc2[N+](=O)[O-])cc1OC
inactive: [1] 36.1% | [2] 8.4% | [3] 25.5% | [4] 0.8% | [5] -4.2% | [6] 6.9%

CSc1ccc(OC(=O)Nc2cc([N+](=O)[O-])ccc2F)cc1C
inactive: [1] 16.6% | [2] 11.2% | [3] 16% | [4] 12.2% | [5] 28.8% | [6] 17.1%

Cc1ccccc1NC(=S)NN
inactive: [1] 22.2% | [2] 14.7% | [3] 14.1% | [4] 16.6% | [5] 11.9% | [6] 12.3%

O=C(Cc1ccccc1)Nc1ccccc1Cl
inactive: [1] -8.1% | [2] 0.35% | [3] 4.55% | [4] 21.2% | [5] 14.7% | [6] 1.95%

CC1CN=C(N(Cc2ccc(F)cc2)C(=O)Nc2ccc(Cl)cc2)S1 (stereo not drawn)
inactive: [1] -35.5% | [2] -8.95% | [3] -41.5% | [4] 1.6% | [5] 7.7% | [6] -34.3%

Clc1ccc(Cl)c(-c2csc(-c3cccnc3)n2)c1
inactive: [1] 4.95% | [2] -11.6% | [3] 12.5% | [4] -34.5% | [5] 7.6% | [6] 17.9%

CCC(C)(C)c1ccc(O)c(CNCCO)c1
inactive: [1] 26.8% | [2] -2.55% | [3] 2.9% | [4] -18.9% | [5] 7.55% | [6] 8.85%

COc1ccc(-n2c(=O)c(N=Nc3ccccc3Cl)c(O)n(-c3ccccc3OC)c2=S)cc1
inactive: [1] 22.4% | [2] 4.65% | [3] 33.2% | [4] -33.1% | [5] 2.2% | [6] 3.2%

COc1cc2c(c(OC)c1OC)-c1ccc(OC)c(=O)cc1C(NC(=S)Nc1ccccc1)CC2 (stereo not drawn)
active: [1] 96.5% | [2] 96.8% | [3] 96.8% | [4] 93.5% | [5] 95.6% | [6] 96.5%
